{
  "source": "PubChem BioAssay (Tox21)",
  "note": "Inconclusive results are not listed. Unmarked numbers belong to inactive results. Active and inactive are the calls of the source. The call rests on the fitted dose curve; in most records, active means well fitted inhibition curve with a large enough effect in the repeat runs; inconclusive means weak or mixed curves, or effect the other way; inactive means no such curve, though single readings can be large or run the other way. On the % scale 0 is the no-effect control and ±100 the full control effect; potency means the concentration at half of the fitted maximal effect.",
  "data": [
    {"target": "Androgen receptor (Homo sapiens) (UniProt P10275)", "sequence (P10275 whole entry, looked up)": "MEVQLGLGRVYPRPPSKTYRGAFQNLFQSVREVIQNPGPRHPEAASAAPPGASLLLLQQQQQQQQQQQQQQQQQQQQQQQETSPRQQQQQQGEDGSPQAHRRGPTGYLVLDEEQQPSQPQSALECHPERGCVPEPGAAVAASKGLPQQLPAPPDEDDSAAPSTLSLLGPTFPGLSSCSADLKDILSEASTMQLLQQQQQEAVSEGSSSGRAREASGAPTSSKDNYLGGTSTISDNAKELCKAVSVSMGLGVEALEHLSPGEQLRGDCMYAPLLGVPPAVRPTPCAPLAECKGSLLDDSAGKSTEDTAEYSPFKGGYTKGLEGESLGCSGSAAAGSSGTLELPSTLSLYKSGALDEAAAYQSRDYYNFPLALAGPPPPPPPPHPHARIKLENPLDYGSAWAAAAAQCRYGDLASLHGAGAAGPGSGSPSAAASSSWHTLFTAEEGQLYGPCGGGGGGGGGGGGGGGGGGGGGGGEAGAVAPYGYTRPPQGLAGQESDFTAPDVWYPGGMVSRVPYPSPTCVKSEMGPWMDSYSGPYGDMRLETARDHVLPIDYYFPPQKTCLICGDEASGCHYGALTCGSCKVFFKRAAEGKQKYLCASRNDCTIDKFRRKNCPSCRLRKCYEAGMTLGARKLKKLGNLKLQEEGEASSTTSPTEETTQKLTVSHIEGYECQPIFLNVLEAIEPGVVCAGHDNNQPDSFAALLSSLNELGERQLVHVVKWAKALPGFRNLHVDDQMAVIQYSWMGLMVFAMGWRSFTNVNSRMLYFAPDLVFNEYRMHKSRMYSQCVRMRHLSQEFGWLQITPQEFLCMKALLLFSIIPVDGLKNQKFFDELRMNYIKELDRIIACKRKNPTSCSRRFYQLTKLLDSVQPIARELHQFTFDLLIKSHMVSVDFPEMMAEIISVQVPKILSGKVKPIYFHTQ", "assay": "qHTS assay to identify small molecule antagonists of the androgen receptor (AR) signaling pathway using the MDA cell line (AID 743042; further: nearly all actives have a fitted effect of over 55% in size)", "details": "MDA-kb2 AR-luc, MMTV luciferase, R1881 antagonist, 16 h; series mostly up to 70.3 µM; activity change, negative = inhibition: at the top concentration", "in_short": "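MDA-kb2 cells (human breast carcinoma, stably carrying an MMTV-luciferase reporter responsive to AR and GR) were plated at 3,000 cells/well and preincubated 5 hr at 37C, then given compound plus R1881 agonist for 16 h. ONE-Glo luminescence was read.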", "units": {"activity change, negative = inhibition": "%"}, "values": [
      {"smiles": "Nc1cccc([N+](=O)[O-])c1", "activity change, negative = inhibition": -21.1},
      {"smiles": "O=S(c1cc(Cl)cc(Cl)c1O)c1cc(Cl)cc(Cl)c1O", "activity change, negative = inhibition": -6.99},
      {"smiles": "COc1cc(C(=O)OCCCN2CCCN(CCCOC(=O)c3cc(OC)c(OC)c(OC)c3)CC2)cc(OC)c1OC", "activity change, negative = inhibition": -7.79},
      {"smiles": "O=C(c1ccc(F)cc1)C1CCN(CCn2c(=S)[nH]c3ccccc3c2=O)CC1", "activity change, negative = inhibition": -10.8},
      {"smiles": "CC(=O)NO", "activity change, negative = inhibition": 0.302},
      {"smiles": "C=C1C(=C/C=C2\\CCC[C@]3(C)[C@@H]([C@H](C)/C=C/[C@@H](O)C4CC4)CC[C@@H]23)C[C@@H](O)C[C@@H]1O", "Potency": "26.6 µM (active)"},
      {"smiles": "CCC(=O)O[C@]1(C(=O)CCl)[C@@H](C)C[C@H]2[C@@H]3CCC4=CC(=O)C=C[C@]4(C)[C@@]3(F)[C@@H](O)C[C@@]21C", "activity change, negative = inhibition": 230},
      {"smiles": "COC(=O)C1=C(C)NC(COC(N)=O)=C(C(=O)OC(C)C)C1c1cccc(Cl)c1Cl", "note": "(stereo not drawn)", "activity change, negative = inhibition": -4.51}
    ]}
  ]
}
